# According to PubChem BioAssay AID624312 (National Center for Advancing Translational Sciences (NCATS), 2012):
# Records with an inconclusive call do not appear. The source made the active and inactive calls. The call rests on the fitted dose curve; in most records, active means well fitted inhibition curve with a large enough effect; inconclusive means small, poorly fitted or top-dose-only effect; inactive means no such curve, though single readings can be large or run the other way.
# Biological target: Peptidyl-prolyl cis-trans isomerase NIMA-interacting 1 (Homo sapiens) (UniProt Q13526)
# Sequence (Q13526 whole entry, looked up): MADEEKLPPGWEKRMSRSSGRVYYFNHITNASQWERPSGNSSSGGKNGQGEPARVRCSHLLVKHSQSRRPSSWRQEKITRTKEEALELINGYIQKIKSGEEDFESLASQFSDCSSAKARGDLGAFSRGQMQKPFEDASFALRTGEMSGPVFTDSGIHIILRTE
# Test: qHTS Assay to Find Inhibitors of Pin1: Hit Validation using Tamra Binding
# Details: Pin1 Tamra-peptide displacement, fluorescence polarization, 10 min
# Source text: The unique chemical properties of Pro allow for the adoption of two completely distinct amide bond conformations (cis and trans). Peptidyl-prolyl cis/trans isomerases (PPIases) are evolutionary conserved enzymes that catalyze cis/trans isomerization of peptidyl-prolyl peptide bonds. Distinct from all other PPIases such as cyclophilins and FK506-binding proteins (FKBPs), Pin1 binds a subset of phos.Ser/Thr-Pro-containing proteins using its protein-targeting WW domain and isomerizes only specific phos.Ser/Thr-Pro bonds, which cannot be effectively catalyzed by other known PPIases. […] The goal of this screen is to find small-molecule inhibitors of Pin1 using a fluorescence polarization competition assay.In the primary screen, a HiFluor-488-labeled peptide binds to the active site of Pin1 and can be displaced by compounds. […] To validate the hits using a different read-out, this Tamra binding assays was used against all the hits identified from the primary screen. […]
# Briefly, 2 uL of Pin1 (all columns but column 3, which just receives buffer and serves as negative control) are dispensed into Greiner black solid bottom 1536-well assay plates. […] Finally, plates are transferred to a ViewLux high-throughput CCD imager (PerkinElmer), wherein end-point measurements of fluorescence polarization are acquired. […]
smiles,measurement,value
Cc1cc2c(C(C)C)c(O)c(O)c(C=O)c2c(O)c1-c1c(C)cc2c(C(C)C)c(O)c(O)c(C=O)c2c1O,Potency,1690 nM (active)
